Compound activity as filed in PubChem.
HT1080 IDH1KD tx – kills HT-1080 cells with IDH1 knockdown | HT-1080 IDH1 knockdown viability, ATP luminescence, 48 h | Potency, µM (titrated, usually from 46.1 µM), without a hit: at the top dose activity, negative = toxicity, most hits filed as cytotoxic | 2% of 360,000 active | AID 686971;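 also: 0% = DMSO wells and -100% = cell-free medium wells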
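HT-1080-IDH1KD cells (IDH1 knocked down), 750/well in RPMI with 5% FBS, treated with compound 48 h at 37 degrees C. Viability by CellTiter-Glo luminescence, normalised to DMSO and no-cell wells; concentration-response curves classed.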
DT40 TDP1 CPT – growth inhibition of DT40 Tdp1-/-;hTDP1 cells with camptothecin (screen for TDP1 inhibitors); chicken DT40 Tdp1-/-;hTDP1 cells + 20 nM CPT, ATP luminescence, 48 h; Potency, µM (top dose mostly 46.2 µM), for inactives: at the top dose activity change, negative = growth inhibition, most hits filed as inhibitors; 12% of 420,000 active; AID 686979; also: % is scaled to controls: 0 for no effect and ±100 for the full control effect; nearly all actives have a fitted effect of over 55% in size
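Chicken DT40 Tdp1-/- cells complemented with human TDP1, 400 cells/well, exposed to compounds plus 20 nM camptothecin for at least 48 h at 37 C; viability read as ATP content by CellTiter-Glo luminescence.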
HT1080-NT tox – kills 2HG-producing HT-1080-NT fibrosarcoma cells. HT-1080-NT fibrosarcoma viability, CellTiter-Glo ATP luminescence, 48 h. Potency, µM (titrated, usually from 46.1 µM), inactives show top-dose activity, negative = less viability, hits mostly cytotoxic. 1.6% of 360,000 active. AID 686970;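 also: NT is the 2HG producing partner of a matched IDH1 knockdown line; 0% = DMSO-treated cells and -100% = media-only wells without cells; nearly all actives have a fitted effect of over 55% in size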
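HT-1080-NT fibrosarcoma cells (2HG-overproducing), 750 cells/well in RPMI with 5% FBS, dosed after 2 h and incubated 48 h at 37C. CellTiter-Glo luminescence normalized to DMSO and no-cell wells; concentration-response curves fitted and classed.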
TDP1 cell noCPT – qHTS for Inhibitors of human tyrosyl-DNA phosphodiesterase 1 (TDP1): qHTS in cells in absence of CPT; DT40 Tdp1-/- hTDP1 cells, no CPT, ATP luminescence, 48 h; Potency, µM (titrated, usually from 46.2 µM), without a hit: at the highest dose activity change, negative = growth inhibition, hits mostly inhibitors; 15% of 420,000 active; AID 686978, 2013; also: % is scaled to controls: 0 for no effect and ±100 for the full control effect; nearly all actives have a fitted effect of over 55% in size
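Seeded 400 DT40-hTDP1 cells/well (vehicle DMSO, no 20 nM CPT); pinned compounds; ≥48 hr at 37 °C; CellTiter-Glo luminescence as viability measure.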
HepG2 viability – kills HepG2 cells in TGF-b inhibitor counter-screen; Potency, µM (highest dose often 46.1 µM), for inactives: top-dose activity change, negative = cytotoxicity, most hits filed as cytotoxic; HepG2 CAGA-GFP viability, ATP luminescence, 18 h; 0.76% of 410,000 active
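CellTiter-Glo luminescence gave cytotoxicity after 18 hours at 37 degrees C. The cells were HepG2 CAGA-GFP in 1% FBS DMEM, stimulated with 500 pg/mL TGF-beta after compound addition. %Activity was normalised to no-cell wells (complete cell-killing) and DMSO (no toxicity), and curves were fitted and classified.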
TGFb inhibitor – TGF-b pathway inhibition | HepG2 CAGA-GFP TGF-b/SMAD3 reporter, GFP fluorescence, 18 h; TGF-beta stimulated, 500 pg/mL final | Potency, µM (titrated, usually from 46.1 µM), for the others: at the highest dose activity, negative = inhibition, usual class: inhibitors | 1.2% of 410,000 active | AID 588855; also: % is scaled to controls: 0 for no effect and ±100 for the full control effect; nearly all actives have a fitted effect of over 65% in size
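Read-out: total well GFP (ex488/em500-530) summed from mean per-cell fluorescence. Cells: HEPG2 CAGA-GFP, 1% FBS DMEM, 18 h at 37 degrees C with 500 pg/mL final TGF-beta. Unstimulated wells served as the full-inhibition control; stimulated DMSO wells = 0%.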
* = called active by the depositor; ? = inconclusive; . = no result given; [ ] = dose if it differs, or a comment. Rows were chosen to be rich in hits. Some 17% of all compounds tested hit in one or more screens of this group. Calls follow the shape of the dose curve; as a rule, active = well fitted curve in the direction sought with a large enough effect; inconclusive = small, poorly fitted or top-dose-only effect, or another doubt; inactive = no such curve, though single readings can be large; an effect the other way counts as inactive or inconclusive. Potency is read from the fitted curve at half-maximal effect.

SMILES	HT1080 IDH1KD tx	DT40 TDP1 CPT	HT1080-NT tox	TDP1 cell noCPT	HepG2 viability	TGFb inhibitor
Cc1nc2ccc(NC(=O)c3cccs3)cc2c(=O)n1Cc1ccc(Cl)cc1	?	18µM*	6.3µM*	?	-30%	?
O=C(c1cnc(N2CCCCC2)c2ccccc12)N1CCN(c2cccc(Cl)c2)CC1	.	?	.	16µM*	-5%	?
C=CCN(CC=C)C(=O)C(=O)c1cc(C)n(-c2ccc([N+](=O)[O-])cc2)c1C	-3%	?	-4%	15µM*	3%	?
NC(=S)N/N=C1\CCOc2ccc(Cl)cc21	-15%	18µM*	-16%	?	-58%	8.9µM*
NC(c1csc(Nc2ncccn2)n1)c1ccccc1Cl (stereo unspecified)	?	21µM*	?	21µM*	-5%	?
CN1CC(=O)N2C(c3cccc([N+](=O)[O-])c3)c3[nH]c4ccccc4c3C[C@H]2C1=O (stereo partly specified)	-20%	1µM*	-21%	1.8µM*	0%	-10%
CCCCN(C)c1c(C)nc2ccc(C(=O)Nc3ccc(OC)c(OC)c3)cn12	-10%	?	1%	15µM*	-4%	-3%
CC(C)CN(C(=O)CSc1nnc(-c2ccco2)o1)c1c(N)n(Cc2ccccc2)c(=O)[nH]c1=O	0%	-2%	-2%	0%	1%	0%
CC(=O)c1cccc(-c2ccnc3c2CC(C(=O)NCc2ccncc2)O3)c1 (stereo unspecified)	0%	?	7%	?	-10%	23%
COc1cccc(-c2nc(Cn3c(=O)cc(C)c4c(C)nn(-c5ccccc5)c43)c(C)o2)c1OC	.	8%	.	10%	15%	-3%
CSc1ccc(CNC(=O)C2(C)CCN2C(C)C)cc1 (stereo unspecified)	13%	-14%	19%	-17%	-5%	2%
CC(CNC(=O)c1ccc(CSc2nc3ccncc3n2Cc2ccccc2)cc1)c1ccccc1 (stereo unspecified)	.	?	.	?	-27%	-13%
COc1ccccc1N1CCN(C(=O)c2ccc(Nc3nc4ccccc4n4nnnc34)cc2)CC1	.	9.2µM*	.	?	-16%	1%
Cc1cc(OCC(=O)N(C)Cc2ccccc2)ccc1Br	0%	?	14%	23µM*	-35%	-17%
COCCC1CCCCN1Cc1nc(N2CCCCC2)c2cc(OC)c(OC)cc2n1 (stereo unspecified)	.	-6%[9.04 µM]	.	-23%	.	.
CCCN1Cc2cccc(C(=O)Nc3cc(OC)cc(OC)c3)c2C1=O	-1%	-22%	0%[9.24 µM]	-21%	-11%	-12%
COc1cccc(Nc2nc(-c3sc(NC(=O)CC(C)C)nc3C)cs2)c1	-3%	13µM*	10%	23µM*	-23%	-5%
O=C(CC1NCCNC1=O)Nc1ccc(F)c(Cl)c1 (stereo unspecified)	.	-7%	.	-16%	-28%	?
COc1ccccc1OCC(=O)N/N=C/C=C/c1ccc([N+](=O)[O-])o1	?	6.5µM*	-6%	7.3µM*	-76%	10µM*
O=C(O)c1cnn2c1NC(c1ccc(F)cc1)CC2C(F)(F)F (stereo unspecified)	-1%	-20%	-2%	-5%	-11%	-10%
COc1ccc(NC(=O)C2CCCN2S(=O)(=O)c2ccc3c(c2)CCC(=O)N3)c(OC)c1 (stereo unspecified)	-6%	13µM*	3%	16µM*	-20%	6%
Cc1cccc(OCc2nnc(SCC(=O)N3c4ccccc4CCc4ccccc43)o2)c1	-13%	?	-8%	?	-1%	-17%
Cn1c(=O)c2sccc2n(Cc2cccc(Br)c2)c1=O	-5%	12µM*	2%	?	1%	3%
CCCCCCn1c(N2CCN(c3ccccc3)CC2)nc2c1c(=O)n(C)c(=O)n2C	-1%	?	12%	21µM*	-20%	8%
COc1cc(/C=N/NC(=O)Nc2cccc3nsnc23)cc(OC)c1OC	16%	?	10%	?	6%	11%
SMILES	HT1080 IDH1KD tx	DT40 TDP1 CPT	HT1080-NT tox	TDP1 cell noCPT	HepG2 viability	TGFb inhibitor
CCC(CO)Nc1ccn2nc(-c3cc(OC)c(OC)c(OC)c3)cc2n1 (stereo unspecified)	-17%	?	-16%	15µM*	-1%	-4%
COc1ccc(NC(=O)Cn2cnc3ccc(S(=O)(=O)N4CCC(C)CC4)cc3c2=O)cc1Cl	.	7.3µM*	.	4.1µM*	-8%	8%
CC(C)(C)c1nnc(NC(=O)C2CCN(C(=O)c3ccccc3)CC2)s1	.	14µM*	.	?	-21%	-20%
CCO[C@@H]1OC(C(=O)N2CCN(C)CC2)=C[C@H](C(C)(C)C)[C@H]1CCCO	-5%	-8%	-1%	?	-15%	-3%
CCn1c(SCC(=O)N2CCCc3ccccc32)nc2ccccc2c1=O	-17%	?	-8%	15µM*	-16%	-1%
O=C(O)c1ccc(-n2cc(-c3cc4ccccc4oc3=O)[nH]c2=S)cc1	15%	2%	4%	-18%	5%	5%
N#Cc1ccc(CN2CCCC3(CCN(C(=O)c4cnccn4)CC3)C2)cc1	.	-9%	.	5%	.	.
COc1ccc2c(=O)c3c(=O)n(Cc4ccco4)c(-c4ccco4)nc3oc2c1	0%	20µM*	15%	?	-8%	-6%
CCCCC1=CC2=C(c3ccco3)C(=O)C(C)(OC(=O)c3ccc(OC)cc3)C(=O)C2=CN1CC1CC1 (stereo unspecified)	-2%	8.2µM*	-9%	18µM*	-7%	-23%
CC(C)Cn1nc(NC(=O)c2ccco2)c2cc3ccccc3nc21	15%	15µM*	-5%	13µM*	20%	8%
COc1ccc(CN2C(=O)COc3ccccc32)cc1	2%	-1%	0%	-20%	2%	22%
OC[C@@H]1CN(Cc2ccc(Cl)cc2)C[C@H](n2cnc3c(NCc4ccc(F)cc4)ncnc32)O1	?	18µM*	?	18µM*	-32%	?
COc1ccc(CCNC(=O)CCCN2C(=O)C(c3ccccc3)Oc3cccnc32)cc1OC (stereo unspecified)	-1%	?	-1%	-29%	-5%	-6%
COc1ccc(OC)c2[nH]c(C(=O)O)cc12	9%	-5%	6%	-9%	-12%	-2%
CN(C)S(=O)(=O)c1cccc(NC(=O)c2cccc(S(=O)(=O)N3CCCCC3)c2)c1	7%	?	7%	?	-3%	-20%
CC1(c2ccccc2)CC(C)(C)N(C(=O)c2cccc(Cl)c2)c2ccccc21 (stereo unspecified)	.	?	.	?	-23%	?
